Measured values as given in PubChem BioAssay (NCATS).
Values joined by “and” are separate entries in the source; they are usually repeats but may differ in a detail not shown here. Identical values can stand only once. Records with an inconclusive call do not appear. Where a call stands in place of a potency, no number is given. Values without a mark were called inactive. Active and inactive are the calls of the source. The call rests on the fitted dose curve; in most records, active means well fitted curve in the direction sought with a large enough effect; inconclusive means small, poorly fitted or top-dose-only effect, or another doubt; inactive means no such curve, though single readings can be large; an effect the other way counts as inactive or inconclusive.

Experiments:
[1] = Viability qHTS for spleen associated tyrosine kinase inhibitor (SYKi) naive MV4-11 cells (AID 1963823); details: MV4-11 AML viability, CellTiter-Glo luminescence, 72 h; series mostly up to 45 µM; further: nearly all actives have a fitted effect of over 40% in size; further: potency means the concentration at half of the fitted maximal effect
How it was run: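 Luminescence from CellTiter-Glo, developed 10 min at room temperature, gave viability of MV4-11 cells never exposed to SYK inhibitor. Cells (500/well) had been incubated with compounds for 72 hr under standard culture conditions.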

[2] = Viability qHTS for spleen associated tyrosine kinase inhibitor (SYKi) drug resistant MV4-11 cells (AID 1963824); details: SYKi-resistant MV4-11 viability, CellTiter-Glo, 72 h; series mostly up to 45 µM; further: nearly all actives have a fitted effect of over 35% in size; further: potency means the concentration at half of the fitted maximal effect
How it was run: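 CellTiter-Glo luminescence, read 10 min after reagent addition, reports viability after a 72 hr compound exposure. Cells are an MV4-11 line made resistant to SYK inhibition, seeded at 500 per well onto compound-containing plates.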

[3] = Quantitative highthroughput screen to assess conditional lethalithy of NOMO1 cells grown in RPMI1640 with dialyzed fetal bovine serum (RPMI+ds) (AID 1963877); details: NOMO1 in RPMI+dialyzed FBS viability, ATP luminescence, 48 h; series mostly up to 45.8 µM; further: nearly all actives have a fitted effect of over 30% in size; further: potency means the concentration at half of the fitted maximal effect
How it was run: (§1)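 Each medium arm—HPLM with 10% dialyzed FBS, or RPMI1640 with 5 mM glucose and 10% untreated or dialyzed FBS—was screened against an 11-point, 3-fold compound titration for 48 h at 37 °C, with CellTiter-Glo luminescence as endpoint.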

[4] = Quantitative highthroughput screen to assess conditional lethalithy of NOMO1 cells grown in Human Plasma-Like Medium with dialyzed fetal bovine serum (HPLM+ds) (AID 1963878); details: NOMO1 AML cells in HPLM+ds, CellTiter-Glo viability, 48 h; series mostly up to 45.8 µM; further: nearly all actives have a fitted effect of over 35% in size; further: potency means the concentration at half of the fitted maximal effect
How it was run: as §1

[5] = Quantitative highthroughput screen to assess conditional lethalithy of P12 Ichikawa cells grown in RPMI1640 with dialyzed fetal bovine serum (RPMI+ds) (AID 1963880); details: ATP luminescence, 48 h; Potency: P12-Ichikawa viability; series mostly up to 45.8 µM; further: nearly all actives have a fitted effect of over 35% in size
How it was run: as §1

[6] = Quantitative highthroughput screen to assess conditional lethalithy of SEM cells grown in RPMI1640 with unreated serum (RPMI+s) (AID 1963883); details: SEM B-ALL cells, CellTiter-Glo viability, 48 h; series mostly up to 45.8 µM; further: nearly all actives have a fitted effect of over 35% in size; further: potency means the concentration at half of the fitted maximal effect
How it was run: as §1

[7] = Cellular viability qHTS for adrenocortical cancer (ACC) cell line SW-13 (AID 1963989); details: SW-13 ACC cells viability, CellTiter-Glo, 48 h; activity (max response): hits give low values; further: nearly all actives have a fitted effect of over 65% in size; further: potency means the concentration at half of the fitted maximal effect;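 on activity (max response): cells grown in serum-free medium with ITS supplement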
How it was run: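 Compound titrations (up to 46 uM final, in DMSO) were applied to SW-13 cells for 48 h at 37C/5% CO2. Reading used CellTiter-Glo after 20 min at room temperature; fitted curves yielded IC50 and efficacy.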

[8] = Quantitative highthroughput screen to assess conditional lethalithy of SEM cells grown in Human Plasma-Like Medium with dialyzed fetal bovine serum (HPLM+ds) (AID 1963882); details: SEM B-ALL cells in HPLM+ds, CellTiter-Glo viability, 48 h; series mostly up to 45.8 µM; further: nearly all actives have a fitted effect of over 35% in size
How it was run: as §1

[9] = Cellular viability qHTS for adrenocortical cancer (ACC) cell line NCI-H295R (AID 1963990); details: CellTiter-Glo ATP luminescence, 48 h; series mostly up to 46.1 µM; further: nearly all actives have a fitted effect of over 60% in size; further: potency means the concentration at half of the fitted maximal effect
How it was run: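 Readout: CellTiter-Glo luminescence, 20 min RT. Exposure: 48 h, 37C/5% CO2. Cells: NCI-H295R, ITS-DMEM serum-free. Range: up to 46 uM. Analysis: 4PL fit, IC50 plus efficacy.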

[10] = Quantitative highthroughput screen to assess conditional lethalithy of P12 Ichikawa cells grown in Human Plasma-Like Medium with dialyzed fetal bovine serum (HPLM+ds) (AID 1963879); details: ATP luminescence, 48 h; Potency: viability; series mostly up to 45.8 µM; further: nearly all actives have a fitted effect of over 35% in size; further: potency means the concentration at half of the fitted maximal effect
How it was run: as §1

[11] = Quantitative highthroughput screen to assess conditional lethalithy of P12 Ichikawa cells grown in RPMI1640 with untreated serum (RPMI+s) (AID 1963881); details: ATP luminescence, 48 h; Potency: viability; series mostly up to 45.8 µM; further: nearly all actives have a fitted effect of over 35% in size; further: potency means the concentration at half of the fitted maximal effect
How it was run: as §1

[12] = Quantitative highthroughput screen to assess conditional lethalithy of SEM cells grown in RPMI1640 with dialyzed fetal bovine serum (RPMI+ds) (AID 1963884); details: SEM B-ALL cells, RPMI+dialyzed FBS, CellTiter-Glo viability, 48 h; series mostly up to 45.8 µM
How it was run: as §1

## O=C(O)c1nn(Cc2ccc(Cl)cc2Cl)c2ccccc12
[1]
  Potency: inactive
[2]
  Potency: inactive
[3]
  Potency: inactive
[4]
  Potency: inactive
[5]
  Potency: inactive
[6]
  Potency: inactive
[7]
  activity (max response): 8.06% and -12.7%

## CCC(=O)O[C@@H]1C=C2CCC3C(CCC4(C)C3CC[C@@H]4OC(=O)CC)C2CC1 (some centres not stated)
[1]
  Potency: inactive
[2]
  Potency: inactive
[7]
  activity (max response): 1.7%

## O=S(=O)(F)Cc1ccccc1
[1]
  Potency: inactive
[2]
  Potency: inactive
[5]
  Potency: inactive
[8]
  Potency: inactive
[6]
  Potency: inactive
[7]
  activity (max response): 2.11%
[9]
  Potency: inactive

## c1ccc2c(c1)Nc1ccccc1S2
[1]
  Potency: inactive
[2]
  Potency: inactive
[7]
  activity (max response): -23.4%

## CC1(C)C(=O)N(c2ccc(C#N)c(C(F)(F)F)c2)C(=S)N1Cc1ccc(-c2cn[nH]n2)cc1
[1]
  Potency: 16.6 µM (active)
[2]
  Potency: 14.8 µM (active)
[7]
  Potency: 25.1 µM (active)

## CCN(CC)CCOC(=O)C(O)(c1ccccc1)c1ccccc1
[1]
  Potency: inactive
[2]
  Potency: inactive
[7]
  activity (max response): 1.88%

## COc1ccc(N(C(=O)Oc2c(C)cccc2C)c2ccnc(Nc3ccc(N4CCN(C)CC4)cc3)n2)c(OC)c1
[1]
  Potency: 1.48 µM (active)
[2]
  Potency: 1.16 µM (active) and 2.35 µM (active)
[10]
  Potency: inactive
[7]
  Potency: 8.91 µM (active)

## C1CN2CCC1CC2
[1]
  Potency: inactive
[2]
  Potency: inactive
[7]
  activity (max response): 2.77%

## Cc1c(C(=O)Nc2cccc(C(F)(F)F)c2)cc(-c2ccccc2)n1CCCN1CCOCC1
[1]
  Potency: 14.6 µM (active)
[2]
  Potency: 16.6 µM (active)
[10]
  Potency: inactive

## Cc1nnc2n1-c1sc(CCC(=O)N3CCOCC3)cc1C(c1ccccc1Cl)=NC2
[1]
  Potency: inactive
[2]
  Potency: inactive
[7]
  activity (max response): 5.36%

## C[C@@H]1C[C@@H]([C@H](O)CC2CC(=O)NC(=O)C2)C(=O)[C@@H](C)C1
[1]
  Potency: 376 nM (active) and 417 nM (active)
[2]
  Potency: 841 nM (active) and 590 nM (active)
[3]
  Potency: 1.66 µM (active)
[4]
  Potency: 1.18 µM (active)
[6]
  Potency: 0.332 µM (active)
[7]
  Potency: 1.84 µM (active) and 1.78 µM (active)
[9]
  Potency: 920 nM (active) and 1 µM (active)

## O=C(N[C@H]1CN2CCC1CC2)c1ccc(Cl)cc1
[1]
  Potency: inactive
[2]
  Potency: inactive
[3]
  Potency: inactive
[10]
  Potency: inactive
[5]
  Potency: inactive
[11]
  Potency: inactive
[7]
  activity (max response): 3.8%
[9]
  Potency: inactive

## Cc1sc2c(c1C)C(c1ccc(Cl)cc1)=N[C@@H](CC(=O)OC(C)(C)C)c1nnc(C)n1-2
[1]
  Potency: 0.105 µM (active)
[2]
  Potency: 0.118 µM (active)
[4]
  Potency: 0.418 µM (active)
[10]
  Potency: 1.66 µM (active)
[11]
  Potency: 1.87 µM (active)
[12]
  Potency: 0.209 µM (active)
[9]
  Potency: 3.98 µM (active)

## COC[C@H]1OC(=O)c2coc3c2[C@@]1(C)C1=C(C3=O)[C@@H]2CC[C@H](O)[C@@]2(C)C[C@H]1OC(C)=O
[1]
  Potency: 1.66 µM (active)
[2]
  Potency: 1.66 µM (active)
[7]
  activity (max response): -16.1%

## CC(C)=C[C@@H]1[C@@H](C(=O)OCc2coc(Cc3ccccc3)c2)C1(C)C
[1]
  Potency: inactive
[2]
  Potency: inactive
[7]
  activity (max response): -18.7%

## O=C(CCl)c1ccc(Cl)cc1Cl
[1]
  Potency: inactive
[2]
  Potency: inactive
[7]
  activity (max response): -3.67%

## CCCC[N+]1(C)[C@H]2CC(OC(=O)[C@H](CO)c3ccccc3)C[C@H]1[C@H]1O[C@H]12 (some centres not stated)
[1]
  Potency: inactive
[2]
  Potency: inactive
[10]
  Potency: inactive
[5]
  Potency: inactive
[7]
  activity (max response): -1.99%
[9]
  Potency: inactive

## O=C(O)CCCc1ccc(N(CCCl)CCCl)cc1
[1]
  Potency: inactive
[2]
  Potency: inactive
[6]
  Potency: 23.5 µM (active)
[7]
  activity (max response): 1.67% and -8.76%
[9]
  Potency: inactive

## Cc1ncsc1CCCl
[1]
  Potency: inactive
[2]
  Potency: inactive
[7]
  activity (max response): 10.3%

## COC[C@@H](NC(C)=O)C(=O)NCc1ccccc1
[1]
  Potency: inactive
[2]
  Potency: inactive
[8]
  Potency: inactive
[7]
  activity (max response): 8.1% and 13.7%
[9]
  Potency: inactive

## CCCCC1C(=O)NC(=O)N(C2CCCCC2)C1=O (configuration not stated)
[1]
  Potency: inactive
[2]
  Potency: inactive
[7]
  activity (max response): -4.2%
[9]
  Potency: inactive

## CCN(CC)C(C)C(=O)c1ccccc1 (configuration not stated)
[1]
  Potency: inactive
[2]
  Potency: inactive
[7]
  activity (max response): 11.1%
[9]
  Potency: inactive
